In PubChem BioAssay (NCATS):
Inconclusive results are not listed. The source made the active and inactive calls. Unless noted, calls come from the whole dose curve.

How the values were obtained:
[1] = qHTS for Inhibitors of the Functional Ribonucleoprotein Complex (vRNP) of Lassa (LASV) Arenavirus: LASV Primary Screen - GLuc reporter signal (AID 1347082; calls by dose curve; tested in HEK293 reporter line; note: nearly all actives have a fitted effect of over 60% in size)
[2] = qHTS for Inhibitors of the Functional Ribonucleoprotein Complex (vRNP) of Lassa (LASV) Arenavirus: Viability assay - alamar blue signal for LASV Primary Screen (AID 1347083; calls by dose curve; tested in HEK293 reporter line; note: nearly all actives have a fitted effect of over 80% in size)
[3] = qHTS for Inhibitors of the Functional Ribonucleoprotein Complex (vRNP) of Lymphocytic Choriomeningitis Arenaviruses (LCMV): Viability assay - alamar blue signal for LCMV Primary Screen (AID 1347085; calls by dose curve; tested in HEK293 reporter line; note: nearly all actives have a fitted effect of over 80% in size)
[4] = target: Nucleoprotein (Lymphocytic choriomeningitis virus (strain Armstrong)) (UniProt P09992); assay: qHTS for Inhibitors of the Functional Ribonucleoprotein Complex (vRNP) of Lymphocytic Choriomeningitis Arenaviruses (LCMV): LCMV Primary Screen - GLuc reporter signal (AID 1347086); note: nearly all actives have a fitted effect of over 70% in size
Chain of Nucleoprotein (Lymphocytic choriomeningitis virus (strain Armstrong)) (P09992 whole entry, looked up): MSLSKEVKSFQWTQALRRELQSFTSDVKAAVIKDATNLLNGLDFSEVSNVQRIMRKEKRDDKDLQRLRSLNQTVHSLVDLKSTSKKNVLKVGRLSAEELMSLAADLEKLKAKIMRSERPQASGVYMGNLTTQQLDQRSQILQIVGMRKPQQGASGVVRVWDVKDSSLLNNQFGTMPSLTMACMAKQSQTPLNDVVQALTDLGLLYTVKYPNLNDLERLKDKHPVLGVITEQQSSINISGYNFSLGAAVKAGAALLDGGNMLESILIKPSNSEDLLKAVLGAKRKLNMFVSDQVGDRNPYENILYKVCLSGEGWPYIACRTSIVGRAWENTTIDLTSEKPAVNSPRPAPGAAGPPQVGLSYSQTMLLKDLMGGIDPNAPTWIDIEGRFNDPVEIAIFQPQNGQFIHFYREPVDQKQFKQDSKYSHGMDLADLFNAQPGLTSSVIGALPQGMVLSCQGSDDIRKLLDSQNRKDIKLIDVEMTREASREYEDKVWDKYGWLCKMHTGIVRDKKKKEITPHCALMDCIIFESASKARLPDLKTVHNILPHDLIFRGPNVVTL
% is set by controls: 0 for no effect and ±100 for the full control effect.
Note: series mostly up to about 57 µM.

Nc1ncnc2c1ncn2Cc1c(F)cccc1Cl
inactive: Potency [1] | Potency [2] | Potency [3] | Potency [4]

CC(O)C(=O)O (stereo unspecified)
inactive: Potency [1] | Potency [2] | Potency [3] | Potency [4]

C[C@@H]1CCC[C@H](C)N1
inactive: Potency [1] | Potency [2] | Potency [3] | Potency [4]

COc1cnc(NS(=O)(=O)c2ccc(N)cc2)nc1
inactive: Potency [1] | Potency [2] | Potency [3] | Potency [4]

CCCCN(CCCC)CCCOC(=O)c1ccc(N)cc1
inactive: Potency [1] | Potency [2] | Potency [3] | Potency [4]

CC(O)CCCCn1c(=O)c2c(ncn2C)n(C)c1=O (stereo unspecified)
inactive: Potency [1] | Potency [2] | Potency [3] | Potency [4]

O=C(O)COc1nn(Cc2ccccc2)c2ccccc12
inactive: Potency [1] | Potency [2] | Potency [3] | Potency [4]

Cc1cc(=O)[nH]c(=S)[nH]1
inactive: Potency [1] | Potency [2] | Potency [3] | Potency [4]

CC1(C)OC[C@@H]2O[C@@]3(C(=O)O)OC(C)(C)O[C@H]3[C@@H]2O1
inactive: Potency [1] | Potency [2] | Potency [3] | Potency [4]

Cc1c(Nc2ncccc2C(=O)O)cccc1C(F)(F)F
inactive: Potency [1] | Potency [2] | Potency [3] | Potency [4]

Nc1nc(N)nc(-c2cc(Cl)ccc2Cl)n1
inactive: Potency [1] | Potency [2] | Potency [3] | Potency [4]

O=C(O)Cc1ccc(OCCNC[C@H](O)c2ccccc2)cc1
inactive: Potency [1] | Potency [2] | Potency [3] | Potency [4]

CC(=O)CC(c1ccc([N+](=O)[O-])cc1)c1c(O)c2ccccc2oc1=O (stereo unspecified)
inactive: Potency [1] | Potency [2] | Potency [3] | Potency [4]

N=C(N)N
inactive: Potency [1] | Potency [2] | Potency [3] | Potency [4]

O=C(C1CCCCC1)N1CC(=O)N2CCCc3ccccc3C2C1 (stereo unspecified)
inactive: Potency [1] | Potency [2] | Potency [3] | Potency [4]

CCCCCC[C@@H](CCC)C(=O)O
inactive: Potency [1] | Potency [2] | Potency [3] | Potency [4]

COc1ccc(O)cc1
inactive: Potency [1] | Potency [2] | Potency [3] | Potency [4]

NC(=O)COCCN1CCN(C(c2ccccc2)c2ccc(Cl)cc2)CC1 (stereo unspecified)
inactive: Potency [1] | Potency [2] | Potency [3] | Potency [4]

NC(=O)c1cccnc1
inactive: Potency [1] | Potency [2] | Potency [3] | Potency [4]

Cc1ncc(CO)c(CO)c1O
inactive: Potency [1] | Potency [2] | Potency [3] | Potency [4]

Cc1ccc(C(=O)C(C)CN2CCCCC2)cc1 (stereo unspecified)
inactive: Potency [1] | Potency [2] | Potency [3] | Potency [4]

NC(=O)c1ccccc1O
inactive: Potency [1] | Potency [2] | Potency [3] | Potency [4]

Cc1cc(-n2nc3ccc(Cl)cc3n2)c(O)c(C(C)(C)C)c1
inactive: Potency [1] | Potency [2] | Potency [3] | Potency [4]

Cc1ccc(Nc2nccc(N(C)c3ccc4c(C)n(C)nc4c3)n2)cc1S(N)(=O)=O
inactive: Potency [1] | Potency [2] | Potency [3] | Potency [4]

O=C(O)C(S)C(S)C(=O)O (stereo unspecified)
inactive: Potency [1] | Potency [2] | Potency [3] | Potency [4]

Oc1ccc(Cl)c2cccnc12
inactive: Potency [1] | Potency [2] | Potency [3] | Potency [4]

CCOC(=O)c1ccccc1O
inactive: Potency [1] | Potency [2] | Potency [3] | Potency [4]

CCOC(N)=O
inactive: Potency [1] | Potency [2] | Potency [3] | Potency [4]

CC(C)(C)C(=O)Oc1ccc(S(=O)(=O)Nc2ccccc2C(=O)NCC(=O)O)cc1
inactive: Potency [1] | Potency [2] | Potency [3] | Potency [4]

CCOC(=O)/C=C(C)/C=C/C=C(C)/C=C/c1c(C)cc(OC)c(C)c1C
inactive: Potency [1] | Potency [2] | Potency [3] | Potency [4]

COC(=O)[C@@H]1[C@H]2C[C@H]3c4[nH]c5ccccc5c4CCN3C[C@@H]2CC[C@@H]1O
inactive: Potency [1] | Potency [2] | Potency [3] | Potency [4]

CC(C)(C)NCC(O)COc1ccc(NC(=O)NC2CCCCC2)cc1 (stereo unspecified)
inactive: Potency [1] | Potency [2] | Potency [3] | Potency [4]

O=C(NCCO[N+](=O)[O-])c1cccnc1
inactive: Potency [1] | Potency [2] | Potency [3] | Potency [4]

Nc1nc(N)c(-c2ccccc2)s1
inactive: Potency [1] | Potency [2] | Potency [3] | Potency [4]

NC(=O)N[C@@H](CCC(=O)O)C(=O)O
inactive: Potency [1] | Potency [2] | Potency [3] | Potency [4]

CCCNC(C)C(=O)Nc1c(C)csc1C(=O)OC (stereo unspecified)
inactive: Potency [1] | Potency [2] | Potency [3] | Potency [4]

N=C(N)N1CCc2ccccc2C1
inactive: activity change, negative = inhibition [1] -8.85% [at 5.82 µM] | activity change, negative = reduced viability [2] -0.684% [at 5.82 µM] | activity change, negative = lower viability [3] -9.02% [at 5.82 µM] | activity change, negative = inhibition [4] -2.35% [at 5.82 µM]

N#CC1(c2ccc(F)cc2)CCC(=O)CC1
inactive: Potency [1] | Potency [2] | Potency [3] | Potency [4]

CN=C(NC#N)Nc1ccc(C2=NNC(=O)CC2C)cc1 (stereo unspecified)
inactive: Potency [1] | Potency [2] | Potency [3] | Potency [4]

NCCc1ccn[nH]1
inactive: Potency [1] | Potency [2] | Potency [3] | Potency [4]

O=C1c2ccccc2C(=O)c2c1ccc(O)c2O
inactive: Potency [1] | Potency [2] | Potency [3] | Potency [4]

CC(CSC(=O)c1ccccc1)C(=O)N1C[C@@H](Sc2ccccc2)C[C@H]1C(=O)O (stereo partly specified)
inactive: Potency [1] | Potency [2] | Potency [3] | Potency [4]

C[C@]12C=CC(=O)C=C1[C@@H](F)C[C@@H]1[C@@H]2[C@@H](O)C[C@@]2(C)[C@H]1CC[C@]2(O)C(=O)CO
inactive: Potency [1] | Potency [2] | Potency [3] | Potency [4]

NS(=O)(=O)c1cc(C(=O)NN2C[C@H]3[C@H]4CCC(C4)[C@H]3C2)ccc1Cl
inactive: Potency [1] | Potency [2] | Potency [3] | Potency [4]

COc1ccc(C(=O)CC(=O)c2ccc(C(C)(C)C)cc2)cc1
inactive: Potency [1] | Potency [2] | Potency [3] | Potency [4]

O=C(OCC1(COC(=O)c2cccnc2)CCCC(COC(=O)c2cccnc2)(COC(=O)c2cccnc2)C1O)c1cccnc1
inactive: Potency [1] | Potency [2] | Potency [3] | Potency [4]

O=C1CC2(CCCC2)CC(=O)N1
inactive: Potency [1] | Potency [2] | Potency [3] | Potency [4]

COC(=O)c1ccccc1C(=O)c1ccc(OCCN2CCCCC2)cc1
inactive: Potency [1] | Potency [2] | Potency [3] | Potency [4]

CCCOc1ccc2c(c1)CC[C@@H]1[C@@H]2CC[C@]2(C)C(OC)CC[C@@H]12 (stereo partly specified)
inactive: Potency [1] | Potency [2] | Potency [3] | Potency [4]

CCCCOCCOC(=O)c1cccnc1
inactive: Potency [1] | Potency [2] | Potency [3] | Potency [4]

CCn1cc(C(=O)O)c(=O)c2cc(F)c(N3CCNC(C)C3)c(F)c21 (stereo unspecified)
inactive: Potency [1] | Potency [2] | Potency [3] | Potency [4]

CC12CCC(CC1)C(C)(C)O2
inactive: Potency [1] | Potency [2] | Potency [3] | Potency [4]

Cc1cc(O)c2c(O)c3c(O)cccc3cc2c1
inactive: Potency [1] | Potency [2] | Potency [3] | Potency [4]

CC(=O)Nc1ccc(CC(=O)O)cc1
inactive: Potency [1] | Potency [2] | Potency [3] | Potency [4]

CC(=O)NO
inactive: Potency [1] | Potency [2] | Potency [3] | Potency [4]

Cc1nc2c([nH]1)c(=O)n(C)c(=O)n2Cc1ccco1
inactive: Potency [1] | Potency [2] | Potency [3] | Potency [4]

Oc1cccc(O)c1
inactive: Potency [1] | Potency [2] | Potency [3] | Potency [4]

O=[N+]([O-])c1cncn1CCN1CCOCC1
inactive: Potency [1] | Potency [2] | Potency [3] | Potency [4]

COc1cccc(OC)c1C(=O)N[C@@H]1C(=O)N2[C@@H]1SC(C)(C)[C@@H]2C(=O)O
inactive: Potency [1] | Potency [2] | Potency [3] | Potency [4]

CCCCCN(CCCOC)C(=O)C(CCC(=O)O)NC(=O)c1ccc(Cl)c(Cl)c1 (stereo unspecified)
inactive: Potency [1] | Potency [2] | Potency [3] | Potency [4]

CC(=O)OCC(=O)[C@@]1(O)CC[C@H]2[C@@H]3CCC4=CC(=O)CC[C@]4(C)[C@H]3C(=O)C[C@@]21C
inactive: Potency [1] | Potency [2] | Potency [3] | Potency [4]

O=C(Nc1ccc(Cl)c(Cl)c1)C1CC1
inactive: Potency [1] | Potency [2] | Potency [3] | Potency [4]

C[C@]12C=CC(=O)C=C1CC[C@@H]1[C@@H]2[C@@H](O)C[C@@]2(C)[C@H]1CC[C@]2(O)C(=O)CO
inactive: Potency [1] | Potency [2] | Potency [3] | Potency [4]

COc1ccc(Cc2cnc(N)nc2N)cc1OC
inactive: Potency [1] | Potency [2] | Potency [3] | Potency [4]

OC[C@H]1O[C@@H]2O[C@H]3[C@H](O)[C@@H](O)[C@@H](O[C@H]4[C@H](O)[C@@H](O)[C@@H](O[C@H]5[C@H](O)[C@@H](O)[C@@H](O[C@H]6[C@H](O)[C@@H](O)[C@@H](O[C@H]7[C@H](O)[C@@H](O)[C@@H](O[C@H]8[C@H](O)[C@@H](O)[C@@H](O[C@H]1[C@H](O)[C@H]2O)O[C@@H]8CO)O[C@@H]7CO)O[C@@H]6CO)O[C@@H]5CO)O[C@@H]4CO)O[C@@H]3CO
inactive: Potency [1] | Potency [2] | Potency [3] | Potency [4]

COc1cc(OC)c(C(=O)CCCN2CCCC2)c(OC)c1
inactive: Potency [1] | Potency [2] | Potency [3] | Potency [4]

O=C(O)c1ccccc1S
inactive: Potency [1] | Potency [2] | Potency [3] | Potency [4]

CN1CC(=O)NC1=N
inactive: Potency [1] | Potency [2] | Potency [3] | Potency [4]

CCCN1CCCC[C@H]1C(=O)Nc1c(C)cccc1C
inactive: Potency [1] | Potency [2] | Potency [3] | Potency [4]
